± gives the standard deviation of the averaged measurements.
System: NanoLuc luciferase (NLuc)
Test: residual bioluminescent signal relative to negative (DMSO) control; higher = less interference (more residual luciferase signal)
Protocol: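 Purified luciferase (FLuc 10 nM + 10 uM D-luciferin; NLuc 10 pM + 10 uM furimazine; RLuc 50 pM + 2 uM coelenterazine) in 384-well plates; metal salt pre-incubated with enzyme 10 min at RT, substrate added and luminescence read after 10 min. Signal normalised to plate DMSO negative control (% N_VALUE = x/mean neg *100); triplicate wells at 0.01, 1 and 5 mM salt.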

[1] = metal salt concentration 0.01 mM, HEPES conditions (100 mM HEPES, 0.1% BSA, pH 7.5)
[2] = metal salt concentration 0.01 mM, screening conditions (PBS, 0.1% BSA, pH 7.4)
[3] = metal salt concentration 1 mM, HEPES conditions (100 mM HEPES, 0.1% BSA, pH 7.5)
[4] = metal salt concentration 1 mM, screening conditions (PBS, 0.1% BSA, pH 7.4)
[5] = metal salt concentration 5 mM, HEPES conditions (100 mM HEPES, 0.1% BSA, pH 7.5)
[6] = metal salt concentration 5 mM, screening conditions (PBS, 0.1% BSA, pH 7.4)

O=[N+]([O-])[O-].O=[N+]([O-])[O-].[Pb+2] [lead(II) nitrate]
residual bioluminescent signal [1]: 94 ± 3.2%
residual bioluminescent signal [2]: 93.8 ± 2.2%
residual bioluminescent signal [3]: 26.7 ± 2.9%
residual bioluminescent signal [4]: 88.2 ± 4.3%
residual bioluminescent signal [5]: 7.56 ± 0.53%
residual bioluminescent signal [6]: 44.2 ± 9%

O=[N+]([O-])[O-].O=[N+]([O-])[O-].O=[N+]([O-])[O-].[Ga+3] [gallium(III) nitrate]
residual bioluminescent signal [1]: 96.1 ± 2.9%
residual bioluminescent signal [2]: 99.5 ± 2.3%
residual bioluminescent signal [3]: 70.9 ± 6.9%
residual bioluminescent signal [4]: 83 ± 7.1%
residual bioluminescent signal [5]: 8.8 ± 1.5%
residual bioluminescent signal [6]: 0.649 ± 0.57%

[Cl][Sn][Cl] [tin(II) chloride]
residual bioluminescent signal [1]: 95.8 ± 2.9%
residual bioluminescent signal [2]: 97 ± 5.1%
residual bioluminescent signal [3]: 90.1 ± 5%
residual bioluminescent signal [4]: 84.2 ± 6.6%
residual bioluminescent signal [5]: 87.3 ± 5%
residual bioluminescent signal [6]: 0.413 ± 0.39%

O=[N+]([O-])[O-].[Na+] [sodium nitrate]
residual bioluminescent signal [1]: 89.7 ± 1.5%
residual bioluminescent signal [2]: 96.7 ± 2.3%
residual bioluminescent signal [3]: 91.8 ± 4.2%
residual bioluminescent signal [4]: 93.2 ± 3.3%
residual bioluminescent signal [5]: 102 ± 2.5%
residual bioluminescent signal [6]: 94.1 ± 2.8%

O=[N+]([O-])[O-].O=[N+]([O-])[O-].O=[N+]([O-])[O-].[Al+3] [aluminium nitrate]
residual bioluminescent signal [1]: 95.9 ± 2.5%
residual bioluminescent signal [2]: 100 ± 2.5%
residual bioluminescent signal [3]: 68.7 ± 3.2%
residual bioluminescent signal [4]: 89.9 ± 5.7%
residual bioluminescent signal [5]: 107 ± 1.8%
residual bioluminescent signal [6]: 103 ± 4.9%

O=[N+]([O-])[O-].O=[N+]([O-])[O-].[Cu+2] [copper(II) nitrate]
residual bioluminescent signal [1]: 95.5 ± 6.9%
residual bioluminescent signal [2]: 90.4 ± 2.7%
residual bioluminescent signal [3]: 0.235 ± 0.062%
residual bioluminescent signal [4]: 0.732 ± 0.11%
residual bioluminescent signal [5]: 0.689 ± 0.91%
residual bioluminescent signal [6]: 0.201 ± 0.12%

O=[N+]([O-])[O-].O=[N+]([O-])[O-].[Zn+2] [zinc nitrate]
residual bioluminescent signal [1]: 93.6 ± 0.95%
residual bioluminescent signal [2]: 93 ± 6.4%
residual bioluminescent signal [3]: 30.5 ± 4.9%
residual bioluminescent signal [4]: 32.8 ± 4.5%
residual bioluminescent signal [5]: 16.1 ± 1.8%
residual bioluminescent signal [6]: 9.03 ± 2.6%

— the supplement of paper PMC11628255, “Interference of metal ions on the bioluminescent signal of firefly, Renilla, and NanoLuc luciferases in high-throughput screening assays” (Frontiers in Chemistry, 2024)
